# Measurements: article PMC7862700, “An all-to-all approach to the identification of sequence-specific readers for epigenetic DNA modifications on cytosine”
# Tests used:
# Test in all cases: DAPPL (digital affinity profiling via proximity ligation, sequencing); 10 mM Tris-HCl pH 7.5, 50 mM NaCl, 1 mM DTT, 4% glycerol, room temperature, 30 min; GST-TFs on glutathione beads, 16-mer random dsDNA library, 0.1% formaldehyde crosslink after washing; high values mean tight binding
# FEV = biological target: T1, FEV (Homo sapiens, UniProt Q99581 1-238); details: protein: recombinant; tags: N-terminal GST; dsDNA, one strand shown
# T1 sequence: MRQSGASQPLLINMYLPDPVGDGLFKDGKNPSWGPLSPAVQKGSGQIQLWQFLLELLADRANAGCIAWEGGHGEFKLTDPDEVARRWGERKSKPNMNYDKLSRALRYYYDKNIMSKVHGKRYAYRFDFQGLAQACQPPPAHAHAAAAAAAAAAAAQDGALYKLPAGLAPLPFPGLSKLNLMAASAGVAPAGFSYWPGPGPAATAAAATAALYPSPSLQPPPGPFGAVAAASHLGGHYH
# Outline: (§1)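 Each value of binding signal is a hexamer's read frequency for a factor divided by the same hexamer's frequency in the tag-only sample. Barcoded, bead-captured GST fusions of human transcription factors made in yeast were pooled with that sample and incubated with 200 nmole of a random double-stranded 16-mer DNA library in Tris/NaCl/DTT/glycerol buffer at room temperature for 30 min. Washing, 0.1% formaldehyde crosslinking, proximity ligation, PCR and Illumina NextSeq500 sequencing followed.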
# ETV5 = ETV5 (Homo sapiens, UniProt P41161 1-510); details: protein: recombinant; tags: N-terminal GST; dsDNA, one strand shown
# Outline: as §1
# HSF1 = HSF1 (Homo sapiens, UniProt Q00613 1-529); details: protein: recombinant; tags: N-terminal GST; chain copies: 3; dsDNA, one strand shown
# Outline: as §1
# SPIC = biological target: T2, SPIC (Homo sapiens, UniProt Q8N5J4 1-248); details: protein: recombinant; tags: N-terminal GST; dsDNA, one strand shown
# T2 sequence: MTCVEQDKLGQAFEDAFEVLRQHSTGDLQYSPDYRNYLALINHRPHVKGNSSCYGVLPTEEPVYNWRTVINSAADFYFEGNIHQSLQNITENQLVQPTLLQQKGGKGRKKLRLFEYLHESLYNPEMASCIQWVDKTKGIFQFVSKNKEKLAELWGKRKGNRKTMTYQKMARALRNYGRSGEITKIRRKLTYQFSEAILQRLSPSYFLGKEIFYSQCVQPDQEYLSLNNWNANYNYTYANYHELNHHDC
# Outline: as §1
# ELF4 = ELF4 (Homo sapiens, UniProt Q99607 1-663); details: protein: recombinant; tags: N-terminal GST; dsDNA, one strand shown
# Outline: as §1
# ELK4 = biological target: T3, ELK4 (Homo sapiens, UniProt P28324-2 1-405); details: protein: recombinant; tags: N-terminal GST; dsDNA, one strand shown
# T3 sequence: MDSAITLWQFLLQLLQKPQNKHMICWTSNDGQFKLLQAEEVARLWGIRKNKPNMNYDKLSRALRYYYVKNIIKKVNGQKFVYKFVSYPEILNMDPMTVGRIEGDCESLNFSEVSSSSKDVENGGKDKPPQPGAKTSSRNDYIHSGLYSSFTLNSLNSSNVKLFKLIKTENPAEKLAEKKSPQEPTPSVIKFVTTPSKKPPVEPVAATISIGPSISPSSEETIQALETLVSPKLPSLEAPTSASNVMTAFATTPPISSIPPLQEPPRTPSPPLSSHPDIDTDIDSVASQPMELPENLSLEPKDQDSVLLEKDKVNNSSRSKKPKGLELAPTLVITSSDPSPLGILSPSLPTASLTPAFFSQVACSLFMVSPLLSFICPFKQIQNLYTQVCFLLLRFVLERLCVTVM
# Outline: as §1
# ETV2 = biological target: T4, ETV2 (Homo sapiens, UniProt O00321 1-342); details: protein: recombinant; tags: N-terminal GST; dsDNA, one strand shown
# T4 sequence: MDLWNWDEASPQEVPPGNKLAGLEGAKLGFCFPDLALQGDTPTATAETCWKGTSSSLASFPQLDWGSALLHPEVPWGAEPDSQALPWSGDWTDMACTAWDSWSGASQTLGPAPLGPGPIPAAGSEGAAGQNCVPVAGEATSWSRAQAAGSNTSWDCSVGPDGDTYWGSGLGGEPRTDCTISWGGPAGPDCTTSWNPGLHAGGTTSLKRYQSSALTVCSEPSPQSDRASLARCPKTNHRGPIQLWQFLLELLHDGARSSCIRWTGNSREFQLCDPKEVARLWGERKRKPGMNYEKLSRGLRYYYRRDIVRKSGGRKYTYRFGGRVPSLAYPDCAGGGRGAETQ
# Outline: as §1
# ELF3 = biological target: T5, ELF3 (Homo sapiens, UniProt P78545 1-371); details: protein: recombinant; tags: N-terminal GST; dsDNA, one strand shown
# T5 sequence: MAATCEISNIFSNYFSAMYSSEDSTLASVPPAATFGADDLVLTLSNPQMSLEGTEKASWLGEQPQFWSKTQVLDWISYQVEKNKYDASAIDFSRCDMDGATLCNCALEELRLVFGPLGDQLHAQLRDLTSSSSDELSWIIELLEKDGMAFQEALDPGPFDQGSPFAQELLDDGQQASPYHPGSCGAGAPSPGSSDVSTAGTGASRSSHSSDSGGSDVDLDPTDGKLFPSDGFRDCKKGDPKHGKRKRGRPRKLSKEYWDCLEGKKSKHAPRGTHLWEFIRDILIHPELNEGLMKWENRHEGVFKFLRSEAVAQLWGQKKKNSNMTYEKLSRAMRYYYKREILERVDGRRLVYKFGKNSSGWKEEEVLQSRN
# Outline: as §1
# CRX = CRX (Homo sapiens, UniProt O43186 1-299); details: protein: recombinant; tags: N-terminal GST; dsDNA, one strand shown
# Outline: as §1
# HSF1, sequence (Q00613 whole entry): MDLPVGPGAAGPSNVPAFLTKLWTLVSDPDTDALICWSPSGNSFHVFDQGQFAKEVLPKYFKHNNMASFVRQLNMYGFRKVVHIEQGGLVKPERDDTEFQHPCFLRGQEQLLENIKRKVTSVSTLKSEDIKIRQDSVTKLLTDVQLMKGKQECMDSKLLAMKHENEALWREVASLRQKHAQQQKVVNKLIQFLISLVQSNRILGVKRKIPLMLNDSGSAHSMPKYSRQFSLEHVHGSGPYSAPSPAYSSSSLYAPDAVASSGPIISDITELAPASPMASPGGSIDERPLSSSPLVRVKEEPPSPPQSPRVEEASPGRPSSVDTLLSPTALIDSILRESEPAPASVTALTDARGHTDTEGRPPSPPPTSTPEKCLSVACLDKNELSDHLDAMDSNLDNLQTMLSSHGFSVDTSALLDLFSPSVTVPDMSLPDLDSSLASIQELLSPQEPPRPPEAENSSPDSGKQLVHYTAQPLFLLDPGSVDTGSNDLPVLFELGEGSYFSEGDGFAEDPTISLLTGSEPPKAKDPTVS
# ELF4, sequence (Q99607 whole entry): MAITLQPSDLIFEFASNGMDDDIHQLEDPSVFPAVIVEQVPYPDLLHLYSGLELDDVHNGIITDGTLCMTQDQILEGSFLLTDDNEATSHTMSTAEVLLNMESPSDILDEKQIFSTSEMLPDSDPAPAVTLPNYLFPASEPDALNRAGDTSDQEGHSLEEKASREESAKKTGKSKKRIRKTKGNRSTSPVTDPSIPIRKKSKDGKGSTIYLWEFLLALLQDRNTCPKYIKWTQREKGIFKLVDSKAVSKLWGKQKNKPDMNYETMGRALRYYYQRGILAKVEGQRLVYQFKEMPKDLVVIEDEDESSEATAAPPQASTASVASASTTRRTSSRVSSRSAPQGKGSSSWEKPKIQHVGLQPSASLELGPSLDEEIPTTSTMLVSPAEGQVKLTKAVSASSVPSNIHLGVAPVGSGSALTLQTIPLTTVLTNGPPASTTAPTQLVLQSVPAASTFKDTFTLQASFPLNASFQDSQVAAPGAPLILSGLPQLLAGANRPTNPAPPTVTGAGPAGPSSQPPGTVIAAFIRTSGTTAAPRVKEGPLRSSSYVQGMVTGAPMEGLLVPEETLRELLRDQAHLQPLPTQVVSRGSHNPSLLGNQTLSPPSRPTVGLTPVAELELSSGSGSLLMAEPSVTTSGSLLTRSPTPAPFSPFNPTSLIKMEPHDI
# CRX, sequence (O43186 whole entry): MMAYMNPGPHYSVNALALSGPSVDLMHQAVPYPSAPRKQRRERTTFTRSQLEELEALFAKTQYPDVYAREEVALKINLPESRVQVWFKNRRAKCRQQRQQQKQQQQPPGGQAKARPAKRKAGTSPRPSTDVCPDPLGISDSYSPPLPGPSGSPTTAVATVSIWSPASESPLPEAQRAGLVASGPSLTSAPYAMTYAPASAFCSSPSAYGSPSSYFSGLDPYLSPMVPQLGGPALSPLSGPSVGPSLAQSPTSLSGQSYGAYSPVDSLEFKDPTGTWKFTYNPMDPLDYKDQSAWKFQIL
# ETV5, sequence (P41161 whole entry): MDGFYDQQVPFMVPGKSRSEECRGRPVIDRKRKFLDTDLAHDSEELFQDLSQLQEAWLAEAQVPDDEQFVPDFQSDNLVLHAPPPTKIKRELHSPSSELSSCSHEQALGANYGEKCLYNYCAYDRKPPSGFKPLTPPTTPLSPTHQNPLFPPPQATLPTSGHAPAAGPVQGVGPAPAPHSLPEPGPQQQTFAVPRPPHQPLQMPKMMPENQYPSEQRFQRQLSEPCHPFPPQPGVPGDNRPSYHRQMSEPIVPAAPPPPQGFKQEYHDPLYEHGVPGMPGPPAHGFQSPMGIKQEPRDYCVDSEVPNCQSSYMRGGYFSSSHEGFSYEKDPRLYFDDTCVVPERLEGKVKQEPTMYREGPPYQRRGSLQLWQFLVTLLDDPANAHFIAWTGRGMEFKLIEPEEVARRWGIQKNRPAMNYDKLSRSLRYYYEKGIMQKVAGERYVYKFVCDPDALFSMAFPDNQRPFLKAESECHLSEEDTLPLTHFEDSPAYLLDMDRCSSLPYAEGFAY
sequence,measurement,setting,value
GCACTT,binding signal,FEV,"2.33 fold enrichment (6-mer frequency, TF over GST control)"
same,binding signal,ETV5,"1.88 fold enrichment (6-mer frequency, TF over GST control)"
same,binding signal,HSF1,"1.17 fold enrichment (6-mer frequency, TF over GST control)"
same,binding signal,SPIC,"1.63 fold enrichment (6-mer frequency, TF over GST control)"
same,binding signal,ELF4,"1.77 fold enrichment (6-mer frequency, TF over GST control)"
same,binding signal,ELK4,"1.62 fold enrichment (6-mer frequency, TF over GST control)"
same,binding signal,ETV2,"1.66 fold enrichment (6-mer frequency, TF over GST control)"
same,binding signal,ELF3,"1.85 fold enrichment (6-mer frequency, TF over GST control)"
same,binding signal,CRX,"1.16 fold enrichment (6-mer frequency, TF over GST control)"
